About 79,000 compounds went through this panel and 15% of them were active in at least one assay; those are over-represented in the sample as a whole. The source made the active and inactive calls. No stated cut-off is given here; in the data, active means growth inhibition above about 70%; inactive means the rest.
Assays:
[1] = NCI Yeast Anticancer Drug Screen. Data for the rad52 strain (AID 147);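 further: 0% = growth of vehicle-treated control cultures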; conditions: S. cerevisiae rad52 mutant growth inhibition, hits give high values
Method in brief: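 The repair-mutant yeast strain was incubated with compounds, then growth was read and inhibition derived relative to vehicle.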

[2] = NCI Yeast Anticancer Drug Screen. Data for the wt1 strain (AID 149);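 further: 0% = growth of vehicle-treated wt1 cultures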; conditions: S. cerevisiae wt1 strain (SPY 50644) growth inhibition, hits give high values
Method in brief: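 Measured: growth of wt1 yeast under compound versus vehicle treatment, reported as inhibition.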

[3] = NCI Yeast Anticancer Drug Screen. Data for the rad50EPP+ strain (AID 151);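 further: 0% = growth of vehicle-treated control cultures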; conditions: S. cerevisiae rad50 mutant strain, hits give high values
Method in brief: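 Vehicle-normalised growth inhibition; rad50EPP+ yeast strain, altered in DNA damage repair, compound-treated.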

[4] = NCI Yeast Anticancer Drug Screen. Data for the rad50 strain (AID 155);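 further: 0% = growth of vehicle-only cultures of the same strain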; conditions: S. cerevisiae rad50 strain growth inhibition, hits give high values
Method in brief: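 Growth of the mutant yeast was measured after compound exposure and referenced to vehicle-treated cultures.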

[5] = NCI Yeast Anticancer Drug Screen. Data for the mec2-1 strain (AID 157); conditions: S. cerevisiae mec2-1 strain, hits give high values
Method in brief: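 Mutant yeast (mec2-1) grown with compound; growth inhibition relative to vehicle control reported.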

[6] = NCI Yeast Anticancer Drug Screen. Data for the rad14 strain (AID 159);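 further: 0% = growth of vehicle-treated control cultures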; conditions: S. cerevisiae rad14 strain growth inhibition, hits give high values
Method in brief: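 Here, inhibition of yeast growth was measured after compound exposure, using a strain with a genetic defect in DNA damage repair and vehicle-treated cultures as the reference.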

[7] = NCI Yeast Anticancer Drug Screen. Data for the sgs1 mgt1 strain (AID 161);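 further: 0% = growth of cultures given vehicle only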; conditions: S. cerevisiae sgs1 mgt1 strain, hits give high values
Method in brief: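 This yeast growth screen uses a strain with defined DNA-repair lesions; compound-treated growth is compared with vehicle-treated growth.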

[8] = NCI Yeast Anticancer Drug Screen. Data for the CLN2oe strain (AID 163);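 further: 0% = growth of vehicle-only control cultures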; conditions: S. cerevisiae CLN2oe strain, hits give high values
Method in brief: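 Compounds are applied to yeast harbouring a defined cell-cycle control change; reduced growth compared with vehicle-treated controls gives the value.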

[9] = NCI Yeast Anticancer Drug Screen. Data for the cln2 rad14 strain (AID 165);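 further: 0% = growth equal to vehicle treated cultures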; conditions: S. cerevisiae cln2 rad14 strain, hits give high values
Method in brief: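 Readout is yeast growth inhibition versus vehicle-treated controls, using a strain with cln2 and rad14 alterations exposed to compound.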

[10] = NCI Yeast Anticancer Drug Screen. Data for the bub3 strain (AID 167); conditions: S. cerevisiae bub3 mutant strain, hits give high values
Method in brief: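 Whole-cell yeast assay. The mutant strain was incubated with compounds, and growth inhibition was determined by comparison with vehicle-treated cells.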

[11] = NCI Yeast Anticancer Drug Screen. Data for the wt2 strain (AID 169);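 further: 0% = growth of vehicle-treated yeast cultures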; conditions: S. cerevisiae wt2 strain growth inhibition, hits give high values
Method in brief: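 Against vehicle-treated controls, the growth of yeast exposed to each compound was compared, and the inhibition was recorded.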

[12] = NCI Yeast Anticancer Drug Screen. Data for the sgs1 strain (AID 173);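 further: 0% = growth of vehicle-only control cultures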; conditions: S. cerevisiae sgs1 mutant, hits give high values
Method in brief: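 Each compound was added to cultures of the altered yeast strain. Growth was recorded, and inhibition was derived by comparison with vehicle controls.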

[13] = NCI Yeast Anticancer Drug Screen. Data for the mlh1 rad18 strain (AID 175); conditions: S. cerevisiae mlh1 rad18 strain growth inhibition, hits give high values
Method in brief: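 Genetically defined yeast (DNA repair-deficient) exposed to compounds; growth inhibition determined relative to vehicle.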

[14] = NCI Yeast Anticancer Drug Screen. Data for the rad18 strain (AID 177); conditions: S. cerevisiae rad18 mutant growth inhibition, hits give high values
Method in brief: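 Vehicle-treated cultures served as the baseline for scoring compound-induced growth inhibition in DNA-repair-mutant yeast.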

[15] = at 5.0 µM (retest, dose inferred, filed as 0.5)
[16] = at 50.0 µM (retest, dose inferred, filed as 5.0)

Measured: growth inhibition

O=[N+]([O-])/C(C(Cl)=C(Cl)Cl)=C1/OCCS1
inactive: [1]; at 1.2 µM 30% | [2]; at 1.2 µM 4% | [2]; at 3.7 µM 30% | [3]; at 1.2 µM 20% | [3]; at 3.7 µM 37% | [3]; at 11.0 µM 61% | [3]; at 100.0 µM 64% | [4]; at 1.2 µM 19% | [4]; at 3.7 µM 56% | [4]; [15] 16% | [5]; at 1.2 µM 24% | [5]; at 3.7 µM 55% | [5]; [15] 11% | [6]; at 1.2 µM 14% | [6]; at 3.7 µM 39% | [7]; [15] 40% | [8]; at 1.2 µM 15% | [8]; at 3.7 µM 44% | [9]; [15] -2% | [10]; at 1.2 µM 6% | [10]; at 3.7 µM 27% | [10]; [15] -12% | [11]; at 1.2 µM 7% | [11]; at 3.7 µM 32% | [12]; at 1.2 µM 42% | [13]; [15] 60%
active: [1]; at 3.7 µM 72% | [1]; at 11.0 µM 97% | [1]; at 33.0 µM 99% | [1]; at 100.0 µM 99% | [2]; at 11.0 µM 94% | [2]; at 33.0 µM 99% | [2]; at 100.0 µM 99% | [3]; at 33.0 µM 77% | [4]; at 11.0 µM 95% | [4]; at 33.0 µM 99% | [4]; [16] 100% | [4]; at 50.0 µM 90.5% | [4]; at 100.0 µM 99% | [5]; at 11.0 µM 97% | [5]; at 33.0 µM 98% | [5]; [16] 100% | [5]; at 50.0 µM 93.6% | [5]; at 100.0 µM 98% | [6]; at 11.0 µM 96% | [6]; at 33.0 µM 99% | [6]; at 100.0 µM 98% | [7]; [16] 100% | [7]; at 50.0 µM 90.6% | [8]; at 11.0 µM 94% | [8]; at 33.0 µM 98% | [8]; at 100.0 µM 99% | [9]; [16] 99% | [9]; at 50.0 µM 91% | [10]; at 11.0 µM 90% | [10]; at 33.0 µM 99% | [10]; [16] 100% | [10]; at 50.0 µM 92.5% | [10]; at 100.0 µM 98% | [11]; at 11.0 µM 95% | [11]; at 33.0 µM 99% | [11]; at 100.0 µM 99% | [12]; at 3.7 µM 78% | [12]; at 11.0 µM 97% | [12]; at 33.0 µM 99% | [12]; at 100.0 µM 99% | [13]; [16] 100% | [13]; at 50.0 µM 86.2% | [14]; at 1.2 µM 86% | [14]; at 3.7 µM 93% | [14]; at 11.0 µM 97% | [14]; at 33.0 µM 99% | [14]; at 100.0 µM 98%
